Assay [1] can be described thus: qHTS for differential inhibitors of proliferation of Plasmodium falciparum line GB4 (AID 1816).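 Also: parasite growth measured after 72 h incubation.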 Also: potency is read from the fitted curve at half-maximal effect. The conditions noted are these: Potency: Plasmodium falciparum GB4 proliferation inhibition. Background: Quantitative high-throughput screening tests each substance at several concentrations.
Assay [2] in a line: qHTS for differential inhibitors of proliferation of Plasmodium falciparum line 3D7 (AID 1876). Also: potency is read from the fitted curve at half-maximal effect.
A short description of assay [3]: qHTS for differential inhibitors of proliferation of Plasmodium falciparum line D10 (AID 1877).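 Also: parasites grown with compound for 72 h before DNA staining.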 Also: potency is read from the fitted curve at half-maximal effect.
Assay [4] can be described thus: qHTS for differential inhibitors of proliferation of Plasmodium falciparum line Dd2 (AID 1882). Also: nearly all actives have a fitted effect of over 65% in size. Also: potency is read from the fitted curve at half-maximal effect. The conditions noted are these: Potency: Plasmodium falciparum Dd2 proliferation inhibition. The procedure, abridged: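 RBC culture, 0.3% parasitemia / 2.5% Hct final; cpd added by pin tool in DMSO; 72 h, 37 C, 5% CO2; lysis buffer + SYBR Green I, o/n RT dark; FI 485/535; norm. to artemisinin 0.29 uM and DMSO.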

Assay [5] can be described thus: qHTS for differential inhibitors of proliferation of Plasmodium falciparum line W2 (AID 1883).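 Also: parasites grown with compound for 72 h before lysis and staining.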 Also: potency is read from the fitted curve at half-maximal effect. The conditions noted are these: Potency: Plasmodium falciparum W2 proliferation inhibition.
Assay [6] can be described thus: qHTS for differential inhibitors of proliferation of Plasmodium falciparum line HB3 (AID 1886).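 Also: parasites grown with compound for 72 h before SYBR Green readout.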 Also: potency is read from the fitted curve at half-maximal effect. The settings on record: Potency: Plasmodium falciparum HB3 proliferation inhibition.
Assay [7] concerns the target RecQ-like DNA helicase BLM (Homo sapiens) (UniProt P54132). Briefly: qHTS Validation Assay for Inhibitors of Bloom's syndrome helicase (BLM) (AID 2364). Also: potency is read from the fitted curve at half-maximal effect. Summed up:
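50 nM BLM preincubated 15 min at room temperature with compound in pH 8.0 Tris buffer containing 2.5 ug/ml poly(dI-dC); started with 200 nM TAMRA/BHQ-2 forked duplex and 2 mM ATP (final). Unwinding read as TAMRA fluorescence increase, two reads 2 h apart.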

Assay [8] can be described thus: qHTS Assay for Modulators of Human Peripheral Myelin Protein 22 (PMP22) Expression/Activity (AID 1967; active = well fitted curve in the direction sought with a large enough effect in the signal ratio; the % refers to the signal ratio). The procedure, abridged: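 Mouse MSC80 Schwann line, Pmp22 promoter–CBG68 reporter, EF-alpha–CBR internal control. 24h compound exposure, 37 °C/5% CO2, DMEM + 10% FBS. Readout: corrected green/red luminescence ratio, normalized to untreated cells; concentration-response curves fitted and classified.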

Assay [9] has as its target Ferritin light chain (Equus caballus) (UniProt P02791). The assay can be described thus: qHTS Validation Assay for Identification of Novel General Anesthetics (AID 2323). Also: series mostly up to about 77 µM. The procedure, abridged:
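10 uM horse-spleen apoferritin + 1-AMA (50% saturated, PBS); cpd pin-transferred, 10 min RT. Ex 380/Em 535 nm endpoint. Activity normalized between free 1-AMA and 1-AMA/apoferritin; 4-parameter Hill fit of concentration-response.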

In assay [10] the target is ATP-dependent DNA helicase Q1 (Homo sapiens) (UniProt P46063). The assay can be described thus: qHTS Validation Assay for Inhibitors of RecQ-Like Dna Helicase 1 (RECQ1) (AID 2353). Summed up:
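RECQ1T1 50 nM; forked duplex (20 bp + 30-nt ss tails) 200 nM, ATP 2 mM final; pH 8.0, 2 mM MgCl2, 2.5 ug/ml poly(dI-dC); 15 min compound preincubation; discontinuous kinetic read over 2 h at RT.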

Results filed as inconclusive are left out. Active and inactive are the calls of the source. Unless noted, calls follow the shape of the dose curve; as a rule, active = well fitted curve in the direction sought with a large enough effect; inconclusive = small, poorly fitted or top-dose-only effect, or another doubt; inactive = no such curve, though single readings can be large; an effect the other way counts as inactive or inconclusive.

RecQ-like DNA helicase BLM (Homo sapiens), sequence (P54132 whole entry, looked up): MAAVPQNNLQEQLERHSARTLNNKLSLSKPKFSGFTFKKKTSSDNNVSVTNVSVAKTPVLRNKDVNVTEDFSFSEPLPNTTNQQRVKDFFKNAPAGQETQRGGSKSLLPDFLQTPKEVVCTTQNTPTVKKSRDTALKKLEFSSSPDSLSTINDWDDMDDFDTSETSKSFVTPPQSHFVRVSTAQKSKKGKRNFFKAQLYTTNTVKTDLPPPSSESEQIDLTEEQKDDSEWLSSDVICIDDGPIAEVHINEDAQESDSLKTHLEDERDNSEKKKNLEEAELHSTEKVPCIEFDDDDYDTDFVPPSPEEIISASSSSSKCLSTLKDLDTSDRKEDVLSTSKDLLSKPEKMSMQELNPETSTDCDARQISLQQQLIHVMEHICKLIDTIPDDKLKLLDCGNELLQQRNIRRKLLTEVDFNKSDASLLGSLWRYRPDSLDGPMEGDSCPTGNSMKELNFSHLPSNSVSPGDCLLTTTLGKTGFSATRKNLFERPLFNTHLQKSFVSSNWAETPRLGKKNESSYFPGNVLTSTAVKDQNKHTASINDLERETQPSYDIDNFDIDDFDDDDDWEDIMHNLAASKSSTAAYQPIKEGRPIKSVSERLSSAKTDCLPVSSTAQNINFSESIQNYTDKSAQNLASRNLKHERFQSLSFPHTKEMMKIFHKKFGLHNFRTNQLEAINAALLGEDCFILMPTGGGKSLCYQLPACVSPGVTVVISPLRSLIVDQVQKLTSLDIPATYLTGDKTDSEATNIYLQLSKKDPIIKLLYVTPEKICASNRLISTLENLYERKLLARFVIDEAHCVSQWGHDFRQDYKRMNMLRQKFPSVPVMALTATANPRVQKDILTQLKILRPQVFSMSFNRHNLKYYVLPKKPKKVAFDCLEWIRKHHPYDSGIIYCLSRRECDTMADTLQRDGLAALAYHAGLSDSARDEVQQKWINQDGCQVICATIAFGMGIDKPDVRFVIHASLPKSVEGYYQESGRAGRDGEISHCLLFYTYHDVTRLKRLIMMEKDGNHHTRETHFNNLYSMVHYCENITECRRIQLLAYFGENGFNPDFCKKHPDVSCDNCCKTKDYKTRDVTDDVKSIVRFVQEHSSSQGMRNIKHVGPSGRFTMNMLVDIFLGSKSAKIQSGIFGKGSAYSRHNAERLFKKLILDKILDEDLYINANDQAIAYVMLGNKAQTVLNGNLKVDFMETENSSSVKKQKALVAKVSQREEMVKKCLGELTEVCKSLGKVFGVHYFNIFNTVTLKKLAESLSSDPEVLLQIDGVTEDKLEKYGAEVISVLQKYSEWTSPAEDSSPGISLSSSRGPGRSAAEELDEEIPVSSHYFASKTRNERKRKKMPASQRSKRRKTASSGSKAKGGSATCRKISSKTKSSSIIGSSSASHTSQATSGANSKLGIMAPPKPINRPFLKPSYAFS
Ferritin light chain (Equus caballus), sequence (P02791 2-175 limits assumed): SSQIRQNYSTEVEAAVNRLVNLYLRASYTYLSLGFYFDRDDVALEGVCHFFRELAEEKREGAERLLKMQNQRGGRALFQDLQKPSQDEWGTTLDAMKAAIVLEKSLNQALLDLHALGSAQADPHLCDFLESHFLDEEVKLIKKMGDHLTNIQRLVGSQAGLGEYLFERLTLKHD
ATP-dependent DNA helicase Q1 (Homo sapiens), sequence (P46063 whole entry, looked up): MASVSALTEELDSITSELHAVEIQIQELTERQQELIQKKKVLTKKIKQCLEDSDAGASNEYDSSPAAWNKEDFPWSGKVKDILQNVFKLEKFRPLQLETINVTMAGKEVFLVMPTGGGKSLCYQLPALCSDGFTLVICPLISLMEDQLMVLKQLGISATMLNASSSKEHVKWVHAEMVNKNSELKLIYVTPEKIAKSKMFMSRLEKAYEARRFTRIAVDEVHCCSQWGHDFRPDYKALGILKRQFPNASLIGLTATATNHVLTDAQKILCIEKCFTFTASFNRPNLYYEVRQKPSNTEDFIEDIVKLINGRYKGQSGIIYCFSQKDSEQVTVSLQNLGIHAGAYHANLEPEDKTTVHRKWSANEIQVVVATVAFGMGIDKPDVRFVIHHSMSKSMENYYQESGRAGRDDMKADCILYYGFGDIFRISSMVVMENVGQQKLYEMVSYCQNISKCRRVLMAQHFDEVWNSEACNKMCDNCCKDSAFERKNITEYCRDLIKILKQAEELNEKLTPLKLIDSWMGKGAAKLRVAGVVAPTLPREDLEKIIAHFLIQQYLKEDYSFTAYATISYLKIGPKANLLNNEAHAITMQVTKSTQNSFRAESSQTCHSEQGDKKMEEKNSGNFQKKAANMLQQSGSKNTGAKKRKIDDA

For `Cc1nc(-c2ccc(-c3ccc(C(=O)N4CCc5cc6c(cc54)C4(CCN(C)CC4)CO6)cc3)c(C)c2)no1`, the Potency is 11.2 µM (active) in [1]; 12.6 µM (active) in assay [2]; 11.2 µM (active) in assay [3]; 8.91 µM (active) in [4]; 10 µM (active) in assay [5]; 11.2 µM (active) in [6]. The Potency entry in [7] is “inactive”.
Consider `Clc1cnc(Oc2ccc(Oc3ncc(Cl)cc3Cl)cc2)c(Cl)c1`, for which the Potency entry in assay [1], in assay [2], in assay [3], in assay [4], in assay [6] and in [7] was “inactive” throughout. Besides, the compound was called inactive in [8], in [9] and in assay [10].
In the case of `C[C@@H]1O[C@H](C[N+](C)(C)C)C[C@H]1O`, the Potency result in assay [1], in assay [2], in assay [3], in assay [4], in assay [5] and in [6] was “inactive” each time. For the same compound, in [7], the Potency result was “inactive”. The outcome in assay [8], in assay [9] and in assay [10] was inactive.
For the compound `Cn1cnc(CCN)c1`, the Potency entry in assay [1], in [2], in [3], in assay [4], in [5] and in assay [6] was “inactive” each time. Besides, the Potency entry in [7] was “inactive”. In addition, the result in assay [8], in [9] and in assay [10] was inactive.
Consider `CC[C@@H]1C(=O)OC[C@@H]1Cc1cncn1C`, for which the Potency entry in assay [1], in assay [2], in assay [3], in assay [4], in assay [6] and in [7] was “inactive” each time. For the same compound, the outcome in assay [8], in [9] and in assay [10] was inactive.
For the compound `CCCN(CCC)[C@@H]1CCc2ccc(O)cc2C1`, the values for the Potency in assay [1] and in [5] were 14.1 µM (active) and 11.2 µM (active), respectively. For the same compound, the Potency entry in assay [2], in [3] and in assay [6] was “inactive” each time. In addition, the outcome in assay [8], in assay [9] and in assay [10] was inactive.
In the case of `S=C(NC1CCCCC1)N1CCC(c2cnc[nH]2)CC1`, the Potency in assay [2] and in assay [5] was 11.2 µM (active) each time. Further, the Potency entry in assay [3] and in assay [4] was “inactive” each time. Also, the compound was classed as inactive in assay [8], in assay [9] and in [10].
As to `CNCCc1ccc(O)c(O)c1`, the Potency in assay [1] was 8.91 µM (active); in assay [2] it was 12.6 µM (active); in assay [5], 10 µM (active). Further, the result in assay [9] and in [10] was inactive.
Turning to `CCCCc1ccc(C(=O)O)nc1`, the Potency result in [1], in [3] and in assay [4] was “inactive” throughout. Further, the call in [9] and in assay [10] was inactive.
As for `Cc1c(C(=O)c2cccc3ccccc23)c2cccc3c2n1[C@H](CN1CCOCC1)CO3`, the Potency was 7.94 µM (active) in assay [1], 12.6 µM (active) in assay [3] and 4.47 µM (active) in assay [5]. Moreover, the compound was classed as inactive in assay [9] and in [10].
`O=C(Cc1ccc(Cl)c(Cl)c1)N1CCCCC1CN1CCCC1` (configuration not stated): the Potency in assay [2] was 12.6 µM (active); in assay [4], 7.94 µM (active); in assay [5] it was 2 µM (active). The result in assay [9] and in assay [10] was inactive.
On to `CN[C@@H]1C[C@@H](c2ccc(Cl)c(Cl)c2)c2ccccc21`, for which the Potency in assay [2] and in assay [4] was 12.6 µM (active) each time. The outcome in assay [10] was inactive. Moreover, the Potency entry in [7] is “inactive”.
With `CN1C2CCC1CC(OC(=O)c1cc(Cl)cc(Cl)c1)C2` (configuration not stated), the Potency in assay [1] is 12.6 µM (active); in assay [2], 10 µM (active); in assay [5], 8.91 µM (active). The Potency result in assay [4] and in assay [7] was “inactive” throughout. Further, the compound was classed as inactive in assay [9] and in [10].
Consider `CC(=O)[C@H]1CCC2C3CC[C@H]4C[C@H](O)CC[C@]4(C)C3CC[C@@]21C` (some centres not stated), for which the Potency entry in assay [4] was “inactive”. For the same compound, the Potency in assay [5] was 10 µM (active). In addition, the compound was classed as inactive in assay [9] and in assay [10].
As to `C#CCOC(=O)C1=CCCN(C)C1`, the Potency is 12.6 µM (active) in assay [2] and 15.8 µM (active) in assay [5]. The Potency result in assay [4] and in assay [7] was “inactive” each time. Besides, the compound was classed as inactive in [9] and in assay [10].
Take `CC(C)Oc1cccnc1N(C)C1CCN(Cc2ccccc2)CC1`: the Potency entry in assay [3] and in assay [7] was “inactive” each time. For the same compound, the Potency in assay [5] is 4.47 µM (active). Also, the compound was classed as inactive in assay [9] and in assay [10].
On to `CCCN1CCC[C@H](c2cccc(O)c2)C1`, for which the Potency in assay [1] was 14.1 µM (active); in assay [5] it was 11.2 µM (active). Also, the Potency entry in assay [2] and in [6] was “inactive” each time. The compound was classed as inactive in [8], in [9] and in assay [10].
With `CC(C)NC(C)Cc1ccc(I)cc1` (configuration not stated), the values for the Potency in assay [1] and in [5] were 11.2 µM (active) and 7.08 µM (active), respectively. In addition, the call in assay [9] and in [10] was inactive. The Potency entry in [7] is “inactive”.
As to `C=CCN1CC[C@]23CCCCC2[C@H]1Cc1ccc(O)cc13` (some centres not stated), the Potency was 11.2 µM (active) in [1] and 7.08 µM (active) in [5]. Besides, the Potency result in assay [2], in assay [3], in assay [6] and in assay [7] was “inactive” throughout. In addition, the call in assay [8], in assay [9] and in assay [10] was inactive.
In the case of `NC1CC1c1ccccc1` (configuration not stated), the Potency in [1], in assay [5] and in assay [6] was 10 µM (active) each time. Further, in assay [4], the Potency entry was “inactive”. Besides, in assay [10], the outcome was inactive.
On to `COc1ccc2c(c[n+](C)c3c4cc5c(cc4ccc23)OCO5)c1OC`, for which the Potency is 14.1 µM (active) in assay [1], 11.2 µM (active) in assay [4] and 12.6 µM (active) in [5]. Further, the compound was called inactive in assay [9] and in [10].
`Cc1nccc2c1[nH]c1ccccc12`: the Potency was 12.6 µM (active) in assay [1], 10 µM (active) in [5] and 11.2 µM (active) in [6]. For the same compound, the Potency result in [4] and in assay [7] was “inactive” each time. The compound was called inactive in assay [10].
With `Oc1ccc2c3c1O[C@H]1c4[nH]c5c(c4C[C@@]4(O)[C@@H](C2)N(CC2CC2)CC[C@]314)C[C@@]1(O)[C@H]2Cc3ccc(O)c4c3[C@@]1(CCN2CC1CC1)[C@H]5O4`, the Potency in assay [1] was 15.8 µM (active); in assay [2] it was 11.2 µM (active); in [3], 10 µM (active); in assay [5], 12.6 µM (active); in assay [6], 12.6 µM (active). The call in assay [8], in [9] and in assay [10] was inactive. In addition, in [7], the Potency result is “inactive”.
Take `NC1CCc2cc(O)c(O)cc2C1` (configuration not stated): the Potency entry in [2] and in [4] was “inactive” each time. Moreover, the Potency in assay [5] was 14.1 µM (active). Also, the outcome in assay [8], in assay [9] and in assay [10] was inactive.
Take `C[C@]12CCC3C(CC[C@H]4C[C@H](O)CC[C@]34C)C1CC[C@@H]2C(=O)CO` (some centres not stated): the results for the Potency in assay [1], in assay [3] and in assay [5] were 14.1 µM (active), 8.91 µM (active) and 10 µM (active), respectively. The compound was classed as inactive in assay [9] and in [10]. Besides, the Potency result in assay [7] was “inactive”.
As for `c1ccc2sc(C3(N4CCCCC4)CCCCC3)cc2c1`, the Potency in assay [1] is 11.2 µM (active); in assay [2], 11.2 µM (active); in [3] it was 10 µM (active); in assay [5], 7.94 µM (active); in assay [6], 11.2 µM (active). Also, the compound was called inactive in [9] and in assay [10]. Further, the Potency result in assay [7] was “inactive”.
With `Clc1ccc(C(c2ccc(Cl)cc2)n2cc[n+](CC(OCc3ccc(Cl)cc3Cl)c3ccc(Cl)cc3Cl)c2)cc1` (configuration not stated), the Potency was 7.08 µM (active) in assay [1]; 3.55 µM (active) in [2]; 7.08 µM (active) in [3]; 3.98 µM (active) in [5]; 4.47 µM (active) in assay [6]; 28.2 µM (active) in assay [7].
Take `CC(Cc1ccc(O)cc1)NCC(O)c1cc(O)cc(O)c1` (configuration not stated): the Potency result in [4] is “inactive”. Besides, the call in assay [9] was inactive.
`CC1=NN=C(c2ccc(N)cc2)c2cc3c(cc2C1)OCO3`: the Potency entry in [4] and in assay [7] was “inactive” in each case. Further, the Potency in [5] was 8.91 µM (active). The call in [9] and in assay [10] was inactive.
With `CN[C@@H](C)[C@H](O)c1ccccc1`, the Potency in assay [1] is 10 µM (active). The call in assay [9] and in assay [10] was inactive.
Consider `CCCN(CCC)C1CCc2ccc(O)cc2C1` (configuration not stated), for which the Potency is 11.2 µM (active) in assay [1], 10 µM (active) in assay [3], 7.94 µM (active) in assay [5] and 11.2 µM (active) in assay [6]. The compound was called inactive in assay [8], in [9] and in assay [10]. The Potency entry in [7] was “inactive”.
In the case of `CCn1cc(C(=O)O)c(=O)c2cc3c(cc21)OCO3`, the call in [9] was inactive.
Consider `NCCc1c[nH]c2ccccc12`, for which the Potency result in assay [3], in assay [4] and in assay [7] was “inactive” throughout. For the same compound, the outcome in assay [9] and in [10] was inactive.

The record behind these values is PubChem BioAssay (NCATS).
